Values joined by “and” are separate entries in the source; they are usually repeats but may differ in a detail not shown here. Equal values may be shown once. The whole screen tested about 350,000 compounds, of which about 6,000 (1.7%) were called active. Not shown: some 5% with an inconclusive outcome. This is one part of a sample in which actives are shown more often than they occur. Rule as the data show it: active = CPE inhibition above about 20% (passing the limit was not always enough); inconclusive = no clear call, values can overlap the other calls; tested in BHK-21 cells. More than one record can exist for a structure, and the calls need not agree.

A short description of the experiment: protection of cells from dengue 2 killing – plate reader, single concentration, primary screen (AID 651640).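 Also: 0% = median of neutral control wells and 100% = median of positive control wells.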 The conditions noted are these: DENV2-infected cells, cytopathic effect rescue, at 9.99 µM, stronger effect = higher value.
For `C[C@@H]1CN([C@H](C)CO)C(=O)c2cc(NC(=O)Nc3ccc(F)cc3)ccc2O[C@@H](C)CCCCO[C@H]1CN(C)Cc1ccc(Cl)c(Cl)c1`, the CPE inhibition is -2.33% (inactive).
`Cc1ccccc1S(=O)(=O)N1[C@@H](c2cccc(Cl)c2)C(C(=O)OC(C)(C)C)=CC[C@H]1c1ccc(Cl)cc1`: the CPE inhibition was -8.63% (inactive).
On to `C[C@H](CO)N1C[C@H](C)[C@H](CN(C)Cc2ccncc2)Oc2cc(-c3cncnc3)ccc2S1(=O)=O`, for which the CPE inhibition was -6.89% (inactive).
Consider `CN1C(=O)c2cc(NC(=O)c3cnccn3)ccc2OC[C@@H]2O[C@H](CC(=O)O)CC[C@@H]21`, for which the CPE inhibition is 0.738% (inactive).
As to `CC(=O)NC(Cc1c[nH]c2ccccc12)C(=O)NCCc1ccccc1` (centres undefined), the CPE inhibition was -3% (inactive).
Regarding `COc1ccccc1CN1[C@@H]2CNC[C@H]1C2c1ccc(-c2cccc(C#N)c2)cc1` (some centres undefined), the CPE inhibition was 9% (inactive) and 53.2% (active).
For `COc1ccc(NC(=O)N(C)C[C@@H]2Oc3ccc(NC(=O)CCC(F)(F)F)cc3C(=O)N([C@@H](C)CO)C[C@H]2C)cc1`, the CPE inhibition is -3.47% (inactive).
To `CNC[C@@H]1Oc2cc(C#Cc3ccc(F)cc3)ccc2S(=O)(=O)N([C@@H](C)CO)C[C@H]1C` belongs 7.09% (inactive); to `COCC(=O)N1[C@H](CO)[C@H](c2ccccc2-c2ccc(C)cc2)[C@@H]1C#N`, -2.92% (inactive); to `CCOC(=O)c1cccc(NC(=O)CN2C(=O)C3CC=CCC3C2=O)c1` (centres undefined), 76% (active).
`CC(C)NC(=O)NCC[C@H]1CC[C@@H](NS(=O)(=O)c2ccc(Oc3ccccc3)cc2)[C@@H](CO)O1`: the CPE inhibition was -1.61% (inactive).
To `Cc1ccc(S(=O)(=O)N2C[C@@H](O)COC[C@@H]3O[C@@H](CC(=O)N[C@H]4CCN(Cc5ccccc5)C4)CC[C@H]32)cc1` belongs -6.36% (inactive).
On to `CCN(C[C@H]1[C@H](c2ccc(-c3ccccc3)cc2)[C@H](CO)N1CC1CC1)C(C)=O`, for which the CPE inhibition was -11.4% (inactive).
The value for `CC(=O)NCCNC(=O)c1cc(-c2cccc3ccccc23)nc2ccccc12` was 2.13% (inactive); that for `CN(C)CC#Cc1ccc([C@H]2[C@@H](CO)N(C(=O)C3CCC3)[C@H]2C#N)cc1` was 87.1% (active); that for `COc1ccccc1-c1cn(CC[C@@H]2CC[C@H](NC(=O)c3ccccc3F)[C@H](CO)O2)nn1` was 4.94% (inactive).
With `CC(C)c1nc2cc(C(=O)NC(C)c3cnn(C)c3)ccc2o1` (centres undefined), the CPE inhibition is 1.88% (inactive).
On to `C[C@H](CO)N1C[C@H](C)[C@H](CN(C)Cc2ccncc2)Oc2ncc(C#Cc3cccc(F)c3)cc2C1=O`, for which the CPE inhibition is 13.5% (inactive).
Take `COc1ccc2c(C)c(CCC(=O)NC3CC3)c(=O)oc2c1C`: the CPE inhibition was 63.2% (active).
With `CCOC(=O)NNc1cc(C(F)(F)F)ccn1`, the CPE inhibition is -1.25% (inactive).
For `CNC[C@H]1Oc2cc(C#Cc3ccccc3)ccc2S(=O)(=O)N([C@@H](C)CO)C[C@@H]1C`, the CPE inhibition is 10.6% (inactive).
As to `C[C@H](CO)N1C[C@H](C)[C@H](CN(C)S(=O)(=O)c2ccc(C#N)cc2)Oc2ncc(-c3cccc(F)c3)cc2C1=O`, the CPE inhibition was 2.2% (inactive).
`O=C(Nc1ccc(CN2CCOCC2)cc1)c1cc(Cl)ccc1Cl`: the CPE inhibition is 0.583% (inactive).
Take `Cc1noc(C)c1S(=O)(=O)N(C)C[C@@H]1OCc2ccccc2-c2ccccc2C(=O)N([C@@H](C)CO)C[C@H]1C`: the CPE inhibition was 4.05% (inactive).
As to `CCC(=O)N(C)C[C@@H]1Oc2ncc(C3=CCCC3)cc2C(=O)N([C@H](C)CO)C[C@@H]1C`, the CPE inhibition was -6.55% (inactive).
With `O=C(N[C@H]1CC[C@@H](CCNS(=O)(=O)Cc2ccccc2)O[C@H]1CO)c1ccccc1F`, the CPE inhibition was 5.12% (inactive).
The value for `O=C(Cc1cccnc1)N[C@H]1CC[C@H](CCn2cc(-c3ccccc3F)nn2)O[C@H]1CO` was 20% (active); that for `C[C@@H]1CN([C@H](C)CO)S(=O)(=O)c2ccc(C#C[C@@H](C)O)cc2O[C@H]1CN(C)C(=O)C1CCCCC1` was -8.28% (inactive); that for `Cc1ccccc1S(=O)(=O)N1[C@@H](C#N)[C@H](c2ccccc2)[C@@H]1CO` was 8.15% (inactive).
As to `C[C@@H]1CN([C@@H](C)CO)C(=O)c2cc(NC(=O)Nc3cccc4ccccc34)ccc2O[C@@H]1CN(C)C(=O)NC1CCCCC1`, the CPE inhibition is -3.76% (inactive).
The value for `N#Cc1c(NC(=O)c2ccc(N3CCOCC3)c([N+](=O)[O-])c2)sc2c1CCCC2` was 46.3% (active); that for `C/C=C/c1ccc([C@@H]2[C@@H](CO)N(C(=O)c3ccccc3)C23CN(C(C)=O)C3)cc1` was 70.8% (active); that for `COC(=O)c1cc2c(c3c4cc(F)ccc4n(S(=O)(=O)c4ccccc4)c13)C(=O)N(Cc1ccccc1OC)C2` was 15.1% (inactive).
Turning to `C=CCn1c(-c2ccccc2OCC)n[nH]c1=S`, the CPE inhibition is -1.21% (inactive).
Take `CO[C@@H]1CN(C)C(=O)c2cc(NC(=O)C3CC3)ccc2OC[C@H](C)N(C(=O)CN2CCOCC2)C[C@@H]1C`: the CPE inhibition is -10.9% (inactive) and -2.35% (inactive).
As for `C[C@H]1CN([C@@H](C)CO)C(=O)Cc2cc(NC(=O)C3CC3)ccc2O[C@@H]1CN(C)S(=O)(=O)c1cccs1`, the CPE inhibition is 0.692% (inactive).
To `O=C(CCC(=O)c1ccccc1)NCc1cccc(C(F)(F)F)c1` belongs -5.25% (inactive); to `O=C(C[C@H]1C=C[C@H](NC(=O)c2cccc(F)c2)[C@@H](CO)O1)NCc1ccc(Oc2ccccc2)cc1`, -9.22% (inactive).
To `C[C@@H]1CCCCO[C@@H](CN(C)C(=O)Nc2ccc(C(F)(F)F)cc2)[C@H](C)CN([C@H](C)CO)C(=O)c2cc(NC(=O)c3ccccc3)ccc2O1` belongs 4.25% (inactive); to `COc1ccc(C(=O)NCCSc2ccccc2C)cc1`, -6.82% (inactive); to `C[C@@H]1CN([C@H](C)CO)C(=O)c2cc(-c3ccc(C#N)cc3)cnc2O[C@@H]1CN(C)C(=O)Nc1ccccc1`, -5.47% (inactive).
As to `C[C@@H]1CN([C@@H](C)CO)C(=O)c2cccc(NS(=O)(=O)c3cccs3)c2O[C@@H]1CN(C)CC1CC1`, the CPE inhibition is 30.5% (active).
Turning to `COc1ccc(NC(=O)N(C)C[C@H]2OCCCC[C@@H](C)Oc3ccc(NC(=O)NC4CCCCC4)cc3C(=O)N([C@H](C)CO)C[C@H]2C)cc1`, the CPE inhibition was 9.97% (inactive).
As for `CCCN1C(=O)c2[nH]nc(-c3ccccc3)c2C1c1ccccc1` (centres undefined), the CPE inhibition was 1.19% (inactive).
In the case of `Cc1cnc(CN(C)C(=O)CC2C(=O)NCCN2Cc2cccc(F)c2F)[nH]1` (centres undefined), the CPE inhibition was 20.8% (active).
To `C[C@@H]1CN([C@@H](C)CO)C(=O)c2cc(NC(=O)Cc3ccccc3)ccc2O[C@@H]1CN(C)Cc1ccc(Oc2ccccc2)cc1` belongs -2.18% (inactive); to `COc1ccc(CN(C)C[C@@H]2Oc3ccc(NC(=O)Nc4ccc(F)cc4)cc3CC(=O)N([C@@H](C)CO)C[C@H]2C)cc1`, 2.99% (inactive).
For the molecule `C[C@@H]1CN([C@@H](C)CO)C(=O)Cc2cc(NC(=O)CCCCCC(=O)Nc3ccccc3N)ccc2O[C@H]1CN(C)Cc1ccc(Cl)c(Cl)c1`, the CPE inhibition is 35.5% (active).
As for `C[C@@H]1CCCCO[C@@H](CN(C)S(=O)(=O)c2cccs2)[C@@H](C)CN([C@H](C)CO)C(=O)c2cc(NC(=O)Nc3ccc4c(c3)OCO4)ccc2O1`, the CPE inhibition was -1.49% (inactive).
Regarding `CCC(CO)Oc1cc(NCc2ccccc2)c2ncn(C3CCCC3)c2c1` (centres undefined), the CPE inhibition was 64.4% (active).
Turning to `O=C(Cc1ccccn1)N1CC(=O)N2[C@H](C1)[C@@H](c1ccc(-c3ccccc3)cc1)[C@@H]2CO`, the CPE inhibition is 4.12% (inactive).
For the molecule `O=C(NCC[C@H]1CC[C@@H](NC(=O)C2CC2)[C@H](CO)O1)c1ccc(F)cc1`, the CPE inhibition was -2.58% (inactive).
On to `COC(=O)C1=C(C)N(Cc2cccc(C(F)(F)F)c2)C(=NCc2ccccc2)NC1c1ccccc1C(F)(F)F` (centres undefined), for which the CPE inhibition is -6.35% (inactive).
Take `C[C@H](CO)N1C[C@H](C)[C@@H](CN(C)S(=O)(=O)c2cccs2)OCc2ccccc2-c2ccccc2C1=O`: the CPE inhibition was 0.48% (inactive).
To `CN(C)C(=O)c1cccc(-c2ccc([C@H]3[C@H](CO)N4C(=O)CN(C(=O)Cc5ccccc5)C[C@@H]34)cc2)c1` belongs 4.14% (inactive).
`COCC#Cc1cnc2c(c1)C(=O)N([C@@H](C)CO)C[C@@H](C)[C@@H](CN(C)C(=O)Nc1ccc(OC)cc1)O2`: the CPE inhibition is -9.58% (inactive).
In the case of `C[C@@H]1CN([C@@H](C)CO)C(=O)Cc2cc(NC(=O)CCN3CCOCC3)ccc2O[C@@H]1CN(C)CC1CC1`, the CPE inhibition is -11.7% (inactive).
Turning to `O=C(C[C@@H]1CC[C@@H]2[C@H](COC[C@@H](O)CN2S(=O)(=O)c2ccccc2)O1)NCC1CCCCC1`, the CPE inhibition is -12.1% (inactive).
`CCN1[C@@H]2Cn3c(ccc(-c4cccc(OC)c4)c3=O)[C@H]1[C@@H](C(=O)N(C)C)[C@@H]2CO`: the CPE inhibition was -1.41% (inactive).
For the molecule `CC(C)NC(=O)Nc1cccc2c1O[C@@H](CN(C)Cc1ccc(C(=O)O)cc1)[C@@H](C)CN([C@H](C)CO)C2=O`, the CPE inhibition is -5.2% (inactive).
Regarding `C/C=C/c1cnc2c(c1)C(=O)N([C@H](C)CO)C[C@H](C)[C@@H](CN(C)C(=O)Nc1ccc(C(F)(F)F)cc1)O2`, the CPE inhibition was -8.88% (inactive).
Consider `C[C@@H]1CN([C@@H](C)CO)C(=O)c2c(c3ccccc3n2C)-c2ccccc2CO[C@H]1CN(C)Cc1cccc(C(=O)O)c1`, for which the CPE inhibition was 8.1% (inactive).
With `CCNC(=O)C[C@H]1CC[C@@H]2[C@H](COC[C@H](O)CN2C(=O)Nc2c(C)noc2C)O1`, the CPE inhibition was -1.85% (inactive).
Take `C[C@H](CO)N1C[C@H](C)[C@@H](CN(C)Cc2ccc(C(=O)O)cc2)OCCCC[C@H](C)Oc2ccc(NC(=O)c3ccccc3)cc2C1=O`: the CPE inhibition is -2.18% (inactive).

Values taken from PubChem BioAssay AID651640 (Broad Institute, 2012).
